Screening data (PubChem BioAssay)
GLP1R inv ag – qHTS of GLP-1 Receptor Inverse Agonists (Inhibition Mode). actives 1.6% (n = 410,000). HEK293 GLP-1R CRE-luciferase, luminescence, 24 h; GLP-1R form is constitutively active. Potency, µM (doses to about 38.3 µM), for inactives: at the highest dose activity change, negative = inhibition, usual class: inhibitors. Glucagon-like peptide 1 receptor (Homo sapiens), P43220; further: potency means the concentration at half of the fitted maximal effect; on the % scale 0 is the no-effect control and ±100 the full control effect; nearly all actives have a fitted effect of over 55% in size
Target sequence (P43220 whole entry, looked up): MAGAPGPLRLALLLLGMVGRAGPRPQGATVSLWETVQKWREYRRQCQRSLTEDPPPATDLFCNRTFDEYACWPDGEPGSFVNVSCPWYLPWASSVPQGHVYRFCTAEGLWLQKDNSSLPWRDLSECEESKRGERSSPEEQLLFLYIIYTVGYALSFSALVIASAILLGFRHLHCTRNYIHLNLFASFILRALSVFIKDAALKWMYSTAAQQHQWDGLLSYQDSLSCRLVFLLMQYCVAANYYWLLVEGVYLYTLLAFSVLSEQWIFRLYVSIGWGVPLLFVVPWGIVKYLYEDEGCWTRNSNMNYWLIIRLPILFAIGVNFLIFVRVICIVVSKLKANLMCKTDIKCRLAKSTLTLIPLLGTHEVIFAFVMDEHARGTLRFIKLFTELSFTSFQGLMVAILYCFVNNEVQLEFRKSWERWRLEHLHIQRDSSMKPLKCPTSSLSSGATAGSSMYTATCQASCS
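HEK293 cells stably co-expressing a cAMP-responsive luciferase reporter and constitutively active GLP-1R were seeded, incubated 12 h, then exposed to compounds for 24 h at 37 C. Luminescence was read 12 min after detection reagent; inverse agonists lower signal.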
GLP-1R agonist – qHTS of GLP-1 Receptor Agonists. actives 0.007% (n = 380,000). Potency, µM (top dose mostly 45.6 µM), for inactives: at the highest dose activation, usual class: activators. AID 624172, 2012. HEK293 GLP-1R CRE-luciferase, luminescence, 4-6 h; cells express a hypersensitive GLP-1R form; further: potency means the concentration at half of the fitted maximal effect; % of control where 0% means no effect
TRPML1 agonist – qHTS for Agonists of the Human Mucolipin Transient Receptor Potential 1 (TRPML1) | Mucolipin-1 (Homo sapiens), Q9GZU1 | TRPML1-expressing cells, Ca2+ dye fluorescence, FDSS | activation, % (concentration not given with the values) | actives 0.12% (n = 410,000) | AID 624414, 2012; in the data active means activation above about 50%; inconclusive means mostly about 30% to 49%; further: 0% is about no effect
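Tet-induced TRPML1-DL cells, 1,500 per well, cultured overnight, were loaded with a no-wash Ca2+ dye for 45–90 min. Calcium fluorescence was recorded on the FDSS for 110 s after compound addition, before the EC80 agonist (4 uM 54-4) was added.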
TRPML1 inh – qHTS for Inhibitors of the Human Mucolipin Transient Receptor Potential 1 (TRPML1); actives 0.02% (n = 390,000); activity change, negative = inhibition, % (no concentration beside the values); AID 624415, 2012; Mucolipin-1 (Homo sapiens), Q9GZU1; TRPML1-inducible cells, Ca2+ dye fluorescence, FDSS; hits give low values; inhibition of EC80 agonist-evoked calcium signal; in the data active means activity change below about -50%; inconclusive means between about -30% and that limit;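 further: stimulus is agonist 54-4 at its EC80 concentration; on the % scale 0 is the no-effect control and ±100 the full control effect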
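Tet-induced TRPML1-DL cells loaded with Ca8 no-wash calcium dye were read kinetically on FDSS. Compound addition was followed by EC80 agonist 54-4 (4 uM final); inhibition was read over 110 s.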
GLP1R cytotox – qHTS of GLP-1 Receptor Inverse Agonists: Cytotox Screen | HEK293 cAMP-luciferase reporter cells, luminescence, 24 h | Potency, µM (doses to about 38.3 µM), inactives show top-dose activity change, negative = inhibition, actives largely listed as inhibitors | actives 0.13% (n = 410,000);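 further: loss of luciferase light is scored as toxicity; potency means the concentration at half of the fitted maximal effect; on the % scale 0 is the no-effect control and ±100 the full control effect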
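MLSMR compounds, 24 hr on cells at 37 deg C/5% CO2; luminescence after luciferase reagent (12 min RT). Inhibition counted as the undesired cytotoxic outcome.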
* hit, by the source's call; ? = inconclusive; · = no result shown. Sampled rows, rich in hits. Any-hit rate of the full collection: about 1.8%. Unless noted, the call rests on the fitted dose curve; in most records, active means well fitted curve in the direction sought with a large enough effect; inconclusive means small, poorly fitted or top-dose-only effect, or another doubt; inactive means no such curve, though single readings can be large; an effect the other way counts as inactive or inconclusive.

SMILES	GLP1R inv ag	GLP-1R agonist	TRPML1 agonist	TRPML1 inh	GLP1R cytotox
CC[n+]1c(-c2ccc(C)cc2)csc1Nc1c(C)n(C)n(-c2ccccc2)c1=O	8.91µM*	9.2%	2.0	-11.6	-18.3%
O=C(O)c1ccc(-c2nc(-c3ccc(Cl)cc3Cl)cs2)cc1	66.4%	0.1%	-0.2	-6.7	6.1%
Cc1occc1-c1nnc(SCC(=O)NC2CCCC2)n1C	16.2%	1.3%	-0.3	2.2	-1.2%
Cc1ccc(-n2ncc(C(=O)NCCc3c[nH]c4ccccc34)c2C2CCN(C(=O)OC(C)(C)C)CC2)cc1C	11.2µM*	-4.4%	-0.2	-13.9	-9.5%
CCC(CC)C(=O)N1N=C(c2ccc(NS(C)(=O)=O)cc2)CC1c1ccc(C)cc1 (configuration not stated)	8.91µM*	15.4%	-0.5	59.2	-26.6%
O=C1NC(=O)C2(CCc3ccccc32)N1 (configuration not stated)	1.6%	-3.2%	0.3	11.4	-8.9%
CCCOc1ccc(-c2cccc(NS(=O)(=O)c3ccc(CC)cc3)c2)nn1	?	·	1.5	47.9	0.3%
COc1ccc(C(=O)C2CCCN(Cc3ccc4nonc4c3)C2)c(OC)c1 (configuration not stated)	10µM*	5.0%	1.6	-4.8	0.8%
CN(CC(=O)Nc1cccc(F)c1)CC(=O)Nc1cccc(S(=O)(=O)N2CCCCC2)c1	7.94µM*	-1.4%	2.6	-3.1	-24.0%
C=C1C(n2cnc3c(=O)[nH]c(N)nc32)C[C@H](O)[C@H]1CO (some centres not stated)	·	7.5%	·	·	·
Cc1n[nH]c(C)c1N1C(=O)c2cccc3c(N4CCCCCC4)ccc(c23)C1=O	137.5%	11.8%	61.1*	-8.1	238.7%
COc1cc(/C=C2\SC(=Nc3ccccc3)NC2=O)cc(Cl)c1O	74.7%	35.6%	76.9*	-17.8	56.4%
CCOC(=O)Cn1nc(-c2ccccc2)ccc1=O	0.0%	3.8%	0.5	-13.8	2.4%
CCN(CC)C(=O)N1c2ccccc2C=Cc2ccccc21	5.62µM*	1.1%	2.7	8.1	-6.1%
Cc1ccc2nccc(/C=C/c3ccc(N(C)C)cc3)c2c1	·	·	22.3	·	·
Cc1nn(Cc2ccc(Cl)cc2Cl)c(C)c1NC(=O)NC12CC3CC(CC(C3)C1)C2	5.01µM*	-11.1%	-1.3	-2.5	-25.2%
Cc1cccc(-c2ccc3[nH]c4c(c3c2)CCN2C[C@@H]([C@H](C)O)[C@@H](N(C)C(=O)NC3CCCCC3)C[C@@H]42)c1	?	-1.9%	1.3	11.7	11.8%
NS(=O)(=O)c1ccc(S(=O)(=O)N2CCN(c3nc(-c4cccs4)nc4ccccc34)CC2)cc1	·	·	-0.3	·	·
O=C(Nc1ccc(Cl)cc1Cl)[C@@H]1CC=C[C@@H]2CCN(Cc3ccccc3)C(=O)[C@@H]21	·	·	-0.6	·	·
Cc1cccc(C)c1OCC(O)CN1CCc2ccccc2C1 (configuration not stated)	10µM*	1.6%	-0.9	-8.2	0.9%
NS(=O)(=O)c1ccc(NCCCn2ccnc2)c([N+](=O)[O-])c1	19.6%	6.7%	-0.1	-8.4	2.1%
COc1cccc(CNC(=O)c2oc3c(c2C)-c2nn(Cc4cccc(Cl)c4)cc2CC3)c1OC	?	·	1.4	37.5	1.4%
COc1ccccc1CCNC(=O)c1ccc(NC(=O)N2CC(C)Sc3ccccc32)cc1 (configuration not stated)	?	·	2.0	10.7	-24.4%
CCN(c1cc(C)cc(C)c1)S(=O)(=O)c1nnc(NC(=O)c2cccc(F)c2)s1	?	·	1.6	-28.8	-18.1%
Cc1ccc(-c2onc(C)c2C)cc1S(=O)(=O)N1c2ccccc2CC1C (configuration not stated)	10µM*	·	1.5	31.5	12.0%
SMILES	GLP1R inv ag	GLP-1R agonist	TRPML1 agonist	TRPML1 inh	GLP1R cytotox
C=CCc1cc(C=O)cc(OC)c1OCc1ccc(Cl)cc1	10µM*	1.8%	2.8	53.6	-4.7%
CC[C@]12c3[nH]c4ccc(Cl)cc4c3CCN1C(=O)[C@@H](CC(=O)NCc1cccc(C(F)(F)F)c1)C[C@@H]2C(=O)N1CCN(C(=O)c2ccco2)CC1	10µM*	-1.1%	5.9	8.2	?
FC(F)(F)c1ccc(C2[C@H]3CN(Cc4cccnc4)[C@H](c4ccccc4)C34CC2(c2cccnc2)C4)cc1 (some centres not stated)	11.2µM*	-3.9%	0.1	46.8	?
O=[N+]([O-])/C=C\c1ccc(N2CCOCC2)cc1	11.2µM*	-6.7%	7.3	48.3	?
CCc1nc2ccccc2n1CCc1ccccc1	?	41.6%	1.4	-4.9	-5.1%
CN[C@H]1C[C@H]2c3[nH]c4ccc(-c5cccc(C)c5)cc4c3CCN2C[C@H]1[C@H](C)O	11.2µM*	-5.8%	-0.3	3.5	?
Cc1ccc(S(=O)(=O)N2CCc3ccccc3C2CN2C(=O)c3ccccc3C2=O)cc1 (configuration not stated)	?	-3.5%	87.5*	-19.1	0.2%
CN(CCOc1ccc(Br)cc1)CC(O)COc1ccc(C#N)cc1 (configuration not stated)	4.47µM*	-1.1%	0.8	-16.2	-4.6%
O=S(=O)(Nc1nc2ccccc2nc1Nc1cccc(S(=O)(=O)N2CCCCC2)c1)c1ccccc1	11.2µM*	-18.3%	1.0	33.6	-29.3%
Cc1ccc2nc(-c3ccc(N4CCOCC4)cc3)c(Nc3ccccc3C)n2c1	?	·	-0.8	21.2	-20.4%
CCCN1CNc2c(c(=O)[nH]c(=S)n2CCc2cc(OC)ccc2OC)C1	·	·	-0.5	·	·
Cn1c(=O)c2c(-c3ccccc3)n3c(c2n(C)c1=O)C(c1cccc([N+](=O)[O-])c1)Nc1ccccc1-3 (configuration not stated)	6.3%	·	-0.6	13.1	?
CN(CC(=O)Nc1ccc(F)cc1F)S(=O)(=O)c1cccc2nsnc12	5.5%	·	-0.4	17.8	-4.4%
COc1ccccc1CNC(=O)CCC1N=C2c3ccccc3N=C(SCC(N)=O)N2C1=O (configuration not stated)	?	·	2.1	8.2	-20.0%
COc1cc(/C=C2/C(=O)NN(c3cccc(Cl)c3)C2=O)cc(OC)c1O	2.82µM*	-1.4%	1.6	31.5	-10.9%
COC(=O)c1ccc(C(=O)N2CCCC(Nc3ccc(C(C)C)cc3)C2)cc1 (configuration not stated)	-24.2%	-0.3%	1.7	-14.5	-14.5%
CC(C)CNC(=O)c1ccccc1NC(=O)CCSc1ccccc1	7.08µM*	24.6%	0.2	3.6	-8.7%
